The source of these data is PubChem BioAssay.

One test deals with Albumin (Bos taurus) (UniProt P02769). The experiment in a line: bovine serum albumin binders on microarray, profiling panel, artefact control for SMM control protein annotation, biochemical, small-molecule microarray, Alexa647 label, 635/667 nm fluorescence (AID 1118).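 Note: score merges 667 nm emission intensity and signal-to-noise per printed compound spot.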 The settings on record: BSA-A647 binding, fluorescence 635 nm, higher = more signal.
Test [1] can be described thus: small-molecule microarray binders of probe aXIP, primary screen, biochemical, NeuroSMM set, 635/667 nm fluorescence (AID 1119).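 Note: probe is the protein aXip251-270 applied at 1 µg/mL to compound-printed slides; binding of probe to printed compounds measured as 667 nm fluorescence plus signal to noise.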 The settings on record: higher = more signal, called active from +8 up or from −8 down.
Test [2] can be described thus: small-molecule binders of probe aNOTCH3, primary screen, biochemical, small-molecule microarray, 635/667 nm fluorescence (AID 1120).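 Note: probe is a biotin-tagged antibody raised against NOTCH3 rather than NOTCH3 protein; score merges spot fluorescence near 667 nm with spot signal to noise.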 The settings on record: higher = more signal.
The nature of test [3]: small-molecule binders of probe aNOTCH2, primary screen, biochemical, small-molecule microarray, 635/667 nm fluorescence (AID 1121).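 Note: score merges feature fluorescence read at 667 nm with its signal to noise.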 The settings on record: higher = more signal.
The target of test [4] is Carbonic anhydrase 2 (Homo sapiens) (UniProt P00918). The experiment in a line: CAII small-molecule binders, profiling panel, biochemical, small-molecule microarray, Alexa647-labelled CAII (AID 1122). The settings on record: CAII-A647 binding fluorescence, higher = more signal.
A short description of test [5]: COS7 lysate on small-molecule microarray, probe aHis, 635 nm (AID 1123).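 Note: z-score combines 667nm fluorescence intensity with signal-to-noise per printed compound spot.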 The settings on record: COS7 cell lysate, fluorescence, higher = more signal.
Test [6] in a line: compound binding in COS7 lysate, probe aLAP1, primary screen, cell lysate, small-molecule microarray (AID 1124).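 Note: lysate comes from COS7 cells expressing LAP1 and is applied at 0.3 µg/mL; score merges spot fluorescence near 667 nm with signal-to-noise over triplicate slides.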 The settings on record: probe aLAP1, fluorescence, higher = more signal.
Another test relates to Sam68 (KHDRBS1). The experiment in a line: Sam68 small-molecule binders, primary screen, biochemical, small-molecule microarray, 635 nm fluorescence (AID 1125).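 Note: score merges 667 nm channel intensity with signal to noise over triplicate slides.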 The settings on record: small-molecule microarray binding, higher = more signal.
Test [7] concerns Chordin-like protein 2 (CHRDL2). Description: CHRDL2 small-molecule binders, primary screen, biochemical, small-molecule microarray, 635 nm fluorescence (AID 1126).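 Note: printed compound slides probed with Chrdl2 protein at 4 µg/mL for 1 h at 4 C; score merges 667 nm emission intensity with signal to noise over three replicate slides.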 The settings on record: small-molecule microarray binding, fluorescence 635 nm; higher = more signal.
Test [8] addresses Concanavalin-A (Canavalia ensiformis) (UniProt P02866). Description: ConA small-molecule binders, primary screen, artefact control for SMM control protein annotation, biochemical, small-molecule microarray, Alexa647 label, 635 nm (AID 1127).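 Note: z combines 667 nm emission intensity with signal-to-noise across three replicate slides.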 The settings on record: ConA-A647 binding fluorescence, higher = more signal.

Molecules are shown by their SMILES. Active and inactive are the calls of the source.

Concanavalin-A (Canavalia ensiformis), sequence (P02866 whole entry, looked up): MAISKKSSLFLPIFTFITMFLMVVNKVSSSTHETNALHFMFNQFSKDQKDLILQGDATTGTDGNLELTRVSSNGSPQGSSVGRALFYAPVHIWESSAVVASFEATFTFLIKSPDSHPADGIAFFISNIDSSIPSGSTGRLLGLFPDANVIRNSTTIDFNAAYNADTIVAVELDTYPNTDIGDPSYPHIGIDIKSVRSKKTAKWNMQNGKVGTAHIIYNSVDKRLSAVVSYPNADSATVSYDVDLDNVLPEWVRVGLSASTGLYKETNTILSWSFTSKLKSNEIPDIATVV
Albumin (Bos taurus), sequence (P02769 whole entry, looked up): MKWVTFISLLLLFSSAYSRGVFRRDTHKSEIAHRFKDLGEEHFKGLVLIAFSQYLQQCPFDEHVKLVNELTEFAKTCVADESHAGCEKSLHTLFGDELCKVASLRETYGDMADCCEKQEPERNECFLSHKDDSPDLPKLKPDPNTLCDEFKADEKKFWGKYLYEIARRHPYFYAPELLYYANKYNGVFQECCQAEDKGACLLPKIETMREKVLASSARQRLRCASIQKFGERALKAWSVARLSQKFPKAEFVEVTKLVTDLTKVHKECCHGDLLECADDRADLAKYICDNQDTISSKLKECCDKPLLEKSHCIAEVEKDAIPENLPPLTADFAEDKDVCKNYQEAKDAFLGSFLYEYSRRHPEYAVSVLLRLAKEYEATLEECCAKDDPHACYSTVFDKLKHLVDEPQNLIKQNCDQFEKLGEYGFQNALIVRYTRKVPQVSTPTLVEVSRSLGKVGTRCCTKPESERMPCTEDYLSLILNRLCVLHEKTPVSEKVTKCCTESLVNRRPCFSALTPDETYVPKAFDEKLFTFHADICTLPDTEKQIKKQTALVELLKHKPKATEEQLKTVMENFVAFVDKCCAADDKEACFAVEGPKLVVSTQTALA

Consider `Cc1ccc(S[C@]2(C(=O)NCC(C)C)CC(=O)N(Cc3ccccc3Cl)[C@@H]2c2ccc(CO)cc2I)cc1`, for which the composite z-score with Albumin (Bos taurus) was -0.253; in test [2], -0.179; in test [3], -0.127; in [4], 0.763; in [5], 0.363; in test [6], 0.142. The composite z-score was 0.245 with Sam68 (KHDRBS1), -0.332 in test [7] and -0.395 in test [8]. Besides, the composite Z-score in [1] was 0.0894 (inactive).

Turning to `CN(C)CCCNC(=O)[C@@]1(C)c2ccccc2C(=O)N(Cc2cc(C(F)(F)F)cc(C(F)(F)F)c2)[C@H]1c1ccc(CO)cc1`, the composite z-score was 0.193 in the test with Albumin (Bos taurus); -0.0984 in test [2]; -0.0341 in [3]; 0.485 in [4]; 0.155 in test [5]; 0.0017 in test [6]. In addition, the figures for the composite z-score (with Sam68 (KHDRBS1); in [7]; in test [8]) were -0.546, -1.03 and -1.04, respectively. In addition, the composite Z-score in [1] is 0.222 (inactive).

For `[N-]=[N+]=NCc1ccccc1[C@H]1OC(c2ccc(OCCCO)cc2)=N[C@@]1(CCS(=O)(=O)c1ccccc1)C(N)=O`, the composite z-score with Albumin (Bos taurus) turned out to be 0.736; in test [2] it was 0.302; in [3] it was 0.123; in test [4], 0.878; in test [5], 3.31; in test [6], 1.71. The values for the composite z-score (with Sam68 (KHDRBS1); in test [7]; in test [8]) were 1.3, -0.0208 and 1.2, respectively. Further, in test [1], the composite Z-score was 0.0553 (inactive).

As to `CC(=O)n1cc(C(O)C2C=CC3C(=O)N(Cc4ccccc4)C(=O)C3N2n2cnnc2)c2ccccc21` (stereo not given), the composite z-score in the test with Albumin (Bos taurus) was 0.136; in test [2], 0.0576; in [3], -0.0304; in test [4], 0.444; in test [5] it was 0.983; in test [6], 0.281. Further, the composite z-score with Sam68 (KHDRBS1) was -0.0572; in test [7], -0.243; in [8], 0.458. The composite Z-score in test [1] was -0.213 (inactive).

With `COCCCNC(=O)[C@@H]1c2ccccc2C(=O)N(Cc2ccccc2C(F)(F)F)[C@H]1c1ccc(CO)cc1`, the composite z-score is -1.34 in the test with Albumin (Bos taurus); -0.186 in [2]; -0.131 in test [3]; 0.389 in test [4]; 1.19 in test [5]; 0.216 in test [6]. Also, the figures for the composite z-score (with Sam68 (KHDRBS1); in [7]; in test [8]) were 0.433, -0.781 and -0.264, respectively. Further, the composite Z-score in test [1] is -0.0662 (inactive).

Turning to `CCOC(=O)C1=CC[C@@H](c2cc(Cl)ccc2Cl)N(S(=O)(=O)c2ccc(C)cc2)[C@H]1c1ccc(OC)cc1`, the composite z-score is 0.596 with Albumin (Bos taurus); 0.258 in [2]; 0.586 in test [3]; 0.25 in test [4]; 0.515 in test [5]; 0.325 in test [6]. In addition, the figures for the composite z-score (with Sam68 (KHDRBS1); in test [7]; in [8]) were -0.0808, -0.362 and -1.21, respectively. Also, in test [1], the composite Z-score was 0.552 (inactive).

`CC(C)(C)OC(=O)CC[C@]1(C(=O)O)N=C(c2ccc(OCCCO)cc2)O[C@H]1c1ccccc1CN=[N+]=[N-]`: the composite z-score with Albumin (Bos taurus) amounted to 0.472; in test [2], 0.0165; in test [3], 0.0264; in test [4], 0.917; in [5], 0.811; in [6], 0.383. In addition, the composite z-score in the test with Sam68 (KHDRBS1) was 0.0075; in test [7], -0.237; in test [8], -0.192. The composite Z-score in test [1] is -0.209 (inactive).

Take `COc1cc(CO)cc(I)c1O[C@H]1C=C(C(=O)NCCO)C[C@@H](NCc2ccccc2F)[C@@H]1O`: the composite z-score is 0.162 with Albumin (Bos taurus); 0.0979 in [2]; -0.179 in [3]; 0.218 in test [4]; 0.558 in [5]; 0.303 in test [6]. Also, the composite z-score came to 1.02 in the test on Sam68 (KHDRBS1), 0.486 in test [7] and 0.746 in test [8]. In [1], the composite Z-score is 0.235 (inactive).

As for `COCCOC(=O)N1C(=O)[C@@]2(c3cc(C#CC4(O)CCCCCC4)ccc31)[C@H](C(=O)N1CCCCCCC1)[C@H]1C(=O)O[C@H](c3ccccc3)[C@H](c3ccccc3)N1[C@@H]2c1ccc(OCCO)cc1`, the composite z-score with Albumin (Bos taurus) was 0.513; in test [2] it was 1.73; in [3], 0.819; in [4], 0.705; in [5] it was 3.34; in test [6] it was 1.35. In addition, the figures for the composite z-score (in the test on Sam68 (KHDRBS1); in test [7]; in test [8]) were 1.29, 1.52 and 1.14, respectively. For the same compound, the composite Z-score in test [1] was 3.82 (inactive).

In the case of `CC(C)C(=C=CC[C@@H](O)c1ccccc1OCCO)C[C@@H](O)COCc1ccccc1`, the composite z-score is -0.111 in the test with Albumin (Bos taurus); -0.132 in test [2]; 0.0363 in test [3]; 0.813 in [4]; 1.37 in test [5]; 0.641 in test [6]. Further, the composite z-score in the test with Sam68 (KHDRBS1) was 0.773; in test [7], 0.0362; in test [8] it was 0.639. Further, the composite Z-score in test [1] was 0.477 (inactive).

For the compound `COc1ccc(NN2C(C(O)c3ccccn3)C=CC3C(=O)N(C4CCCCC4)C(=O)C32)cc1` (stereo not given), the composite z-score with Albumin (Bos taurus) was 0.907; in test [2] it was 0.263; in test [3], 0.0117; in [4] it was 0.7; in test [5], 2.24; in test [6], 0.969. Also, the composite z-score with Sam68 (KHDRBS1) was 1.3; in [7], -0.203; in test [8], 1.14. For the same compound, the composite Z-score in [1] was 0.0797 (inactive).

As to `CCOC(=O)C[C@H]1[C@H](OC(=O)Cc2ccc3c(c2)OCO3)[C@@H](NC(=O)C2CCCCC2)c2cc(OCCCO)ccc2N1C(=O)c1ccc2ccccc2n1`, the composite z-score with Albumin (Bos taurus) turned out to be 0.245; in test [2], 0.0418; in test [3], 0.358; in test [4], 0.312; in test [5], 0.746; in test [6], 0.15. For the same compound, the composite z-score is 1.08 in the test with Sam68 (KHDRBS1), 1.21 in test [7] and 0.662 in test [8]. For the same compound, the composite Z-score in test [1] was -0.608 (inactive).

Regarding `CC(C)C(CO)N1C(=O)[C@]2(C)C3C(=O)OCCC/C=C\[C@H]3OC23C=CCN(c2ccc(Cl)cc2)C(=O)[C@@H]13` (stereo not given in full), the composite z-score in the test with Albumin (Bos taurus) is -0.187; in test [2], -0.157; in [3] it was -0.164; in test [4], 0.853; in test [5], 3.39; in [6], 0.32. The composite z-score is 0.36 in the test with Sam68 (KHDRBS1), -0.883 in test [7] and -0.522 in test [8]. The composite Z-score in [1] was -0.132 (inactive).
